Source: PubChem
In the library only some 8.1% were active in any assay of this set; here they are far more common.
MITF inh = MITF inhibition. inhibition, % (test concentration not listed). TRPM1 promoter luciferase, luminescence, 24 h. actives 0.28% (n = 37,000); in the data active = inhibition above about 85%;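 also: human melanocyte line stably carrying TRPM1 promoter luciferase reporter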
NOMO-1 viab = STK33 inhibitor candidate reducing NOMO-1 cell viability; NOMO-1 AML viability, CellTiter-Glo luminescence, 72 h; inhibition, % (concentration not given with the values); actives 7.5% (n = 37,000); AID 2330; in the data active = inhibition above about 80%
Shh pathway inh = Sonic Hedgehog pathway inhibition. actives 2.1% (n = 22,000). Shh-LIGHT2 Gli-luciferase reporter, 30 h. inhibition, % (no concentration beside the values);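 active = mean inhibition across valid replicates above about 65%, limit read from the data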;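 also: pathway switched on by Shh-conditioned medium diluted 1 in 25 in low serum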
PD-1 reversal = activators reversing PD-1 mediated T-cell inhibition | AID 2316 | activation, % (concentration not given with the values) | 29,000 tested, under 10 active | primary human CD4 T cells, PD-L1 beads, CellTiter-Glo 96 h; call rule not given here;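 also: 0% = median vehicle wells and 100% = positive control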
* = called active by the depositor.

What do the screens show for `C[C@H](CO)N1C[C@H](C)[C@H](CN(C)Cc2ccncc2)Oc2ccc(NC(=O)Nc3ccc(C(F)(F)F)cc3)cc2CC1=O`?
MITF inh: 26.6; NOMO-1 viab: 126.1*; Shh pathway inh: 19.5; PD-1 reversal: -1.4

How did C[C@H](CO)N1C[C@H](C)[C@@H](CN(C)Cc2ccc(C(=O)Nc3ccccc3N)cc2)Oc2c(NC(=O)c3nc4ccccc4s3)cccc2C1=O do in these assays?
MITF inh: 22.2; NOMO-1 viab: 110.3*; PD-1 reversal: -1.1

How did C[C@@H]1CN([C@H](C)CO)C(=O)c2cccc(NC(=O)CCCCCC(=O)Nc3ccccc3N)c2O[C@@H]1CN(C)Cc1ccc(C(F)(F)F)cc1 do in these assays?
MITF inh: 16.2; NOMO-1 viab: 114.6*; PD-1 reversal: 1.1

Results for COc1cc2c(cc1OC)[C@@H]1C(=O)c3ccc4c(c3O[C@@H]1CO2)C=CC(C)(C)O4 ?
MITF inh: 99.5*; NOMO-1 viab: 47.4; Shh pathway inh: 31.9

What do the screens show for `C[C@@H]1CN([C@@H](C)CO)C(=O)c2cccc(NC(=O)Nc3ccc(C(F)(F)F)cc3)c2O[C@@H]1CN(C)C(=O)Nc1ccc(C(F)(F)F)cc1`?
MITF inh: -1.4; NOMO-1 viab: 114.9*; Shh pathway inh: 15.4; PD-1 reversal: -3.8

Results for Cc1ccc(S(=O)(=O)Nc2ccc3c(c2)C(=O)N([C@@H](C)CO)C[C@H](C)[C@H](CN(C)Cc2ccc(-c4ccccc4)cc2)O3)cc1 ?
MITF inh: -0.8; NOMO-1 viab: 56.4; PD-1 reversal: 1.2

What do the screens show for `C[C@@H]1CN([C@@H](C)CO)C(=O)c2cccc(NC(=O)c3nc4ccccc4s3)c2O[C@H]1CN(C)Cc1ccc(C(=O)Nc2ccccc2N)cc1`?
MITF inh: 23.2; NOMO-1 viab: 118.4*; PD-1 reversal: -1.0

What do the screens show for `NCCOc1ccc(Cl)cc1`?
MITF inh: -34.8; NOMO-1 viab: 111.0*; Shh pathway inh: inconclusive; PD-1 reversal: -3.9

How did COc1ccc(S(=O)(=O)Nc2ccc3c(c2)CC(=O)N([C@@H](C)CO)C[C@@H](C)[C@@H](CN(C)CC2CCCCC2)O3)cc1 do in these assays?
MITF inh: -2.1; NOMO-1 viab: 100.6*; Shh pathway inh: 20.0; PD-1 reversal: -0.1

How did C[C@H](CO)N1C[C@H](C)[C@H](CN(C)Cc2ccc(Cl)c(Cl)c2)Oc2ccc(NC(=O)Nc3ccc4c(c3)OCO4)cc2CC1=O do in these assays?
MITF inh: 29.0; NOMO-1 viab: 93.9*; Shh pathway inh: -8.4

How did CC(=O)Nc1nc(C23CC4CC(CC(C4)C2)C3)cs1 do in these assays?
MITF inh: -18.7; NOMO-1 viab: 4.4; PD-1 reversal: 0.0

Results for C[C@@H]1CN([C@H](C)CO)C(=O)Cc2cc(NC(=O)NC3CCCCC3)ccc2O[C@@H]1CN(C)Cc1ccc(Cl)c(Cl)c1 ?
MITF inh: 26.8; NOMO-1 viab: 113.7*; Shh pathway inh: 12.6; PD-1 reversal: -8.5

How did CC(C)S(=O)(=O)c1csc(NC(=O)Nc2cc(C(F)(F)F)cc(C(F)(F)F)c2)c1Cl do in these assays?
MITF inh: 65.4; NOMO-1 viab: 112.7*; Shh pathway inh: 106.5*; PD-1 reversal: -16.7

What do the screens show for `CCc1cccc2c(C(C(=O)c3ccccc3)c3c[nH]c4c(CC)cccc34)c[nH]c12`?
MITF inh: 43.9; NOMO-1 viab: 110.6*; Shh pathway inh: 26.6; PD-1 reversal: -0.8

Results for Cc1ccc(NC(=O)CC(c2ccccc2)c2ccccc2)cc1C ?
MITF inh: 8.4; NOMO-1 viab: 40.6; PD-1 reversal: -1.0

Results for C=C1CCC2[C@](C)(CO)[C@H](O)CC[C@@]2(C)[C@@H]1C/C=C1/C(=O)OC[C@H]1O (stereo not given in full) ?
MITF inh: 28.5; NOMO-1 viab: 97.9*; Shh pathway inh: 93.1*; PD-1 reversal: -47.5

Results for C[C@@H]1CN([C@H](C)CO)C(=O)Cc2cc(NS(=O)(=O)c3cccs3)ccc2O[C@H]1CN(C)Cc1ccc(C(=O)Nc2ccccc2N)cc1 ?
MITF inh: -9.1; NOMO-1 viab: 71.0; PD-1 reversal: -0.2

What do the screens show for `COc1ccc(CNCCCN2CCOCC2)cc1OC`?
MITF inh: -11.8; NOMO-1 viab: 31.8

Results for C[C@@H]1CN([C@@H](C)CO)C(=O)Cc2cc(NC(=O)NC3CCCCC3)ccc2O[C@@H]1CN(C)C(=O)Nc1ccc(C(F)(F)F)cc1 ?
MITF inh: -2.8; NOMO-1 viab: 13.7; Shh pathway inh: -2.1; PD-1 reversal: -2.6

Results for C[C@@H]1CN([C@H](C)CO)C(=O)c2cc(NC(=O)Cc3cn(C)c4ccccc34)ccc2O[C@H]1CN(C)Cc1ccc(-c2ccccc2)cc1 ?
MITF inh: 21.3; NOMO-1 viab: 95.7*; PD-1 reversal: -3.8

What do the screens show for `O=C(NCCCn1ccnc1)c1nn2c(C(F)(F)F)cc(-c3cccs3)nc2c1Br`?
MITF inh: -7.6; NOMO-1 viab: 29.4

What do the screens show for `C[C@H]1CN([C@@H](C)CO)C(=O)c2cc(NC(=O)Nc3ccc4c(c3)OCO4)ccc2O[C@@H]1CN(C)Cc1ccc2c(c1)OCO2`?
MITF inh: 1.6; NOMO-1 viab: 26.8; Shh pathway inh: 23.4; PD-1 reversal: 1.1

How did C[C@H](CO)N1C[C@H](C)[C@@H](CN(C)Cc2ccc(Cl)c(Cl)c2)Oc2ccc(NC(=O)Nc3ccc(C(F)(F)F)cc3)cc2C1=O do in these assays?
MITF inh: -2.6; NOMO-1 viab: 64.6; Shh pathway inh: -15.1

Results for C[C@H]1CN([C@@H](C)CO)C(=O)Cc2cc(NC(=O)Nc3cccc4ccccc34)ccc2O[C@@H]1CN(C)Cc1ccc(C(=O)Nc2ccccc2N)cc1 ?
MITF inh: 5.5; NOMO-1 viab: 28.6; PD-1 reversal: -1.3

Results for COC(=O)C(CC(=O)c1ccc(Cl)cc1)c1cc(=O)oc2cc(OC)ccc12 (stereo not given) ?
MITF inh: -19.0; NOMO-1 viab: 37.2

How did CS(=O)(=O)N(CC(=O)Nc1c(F)cccc1F)c1ccc(I)cc1 do in these assays?
MITF inh: -46.8; NOMO-1 viab: 5.2; PD-1 reversal: 0.6

Results for CC(C)(C)C1CCc2c(sc(NC(=O)COc3ccccc3Cl)c2C(N)=O)C1 (stereo not given) ?
MITF inh: -15.1; NOMO-1 viab: 104.3*; PD-1 reversal: -4.5

What do the screens show for `Cc1ccc(S(=O)(=O)N(C)C[C@H]2Oc3c(NC(=O)CCCCCC(=O)Nc4ccccc4N)cccc3C(=O)N([C@H](C)CO)C[C@H]2C)cc1`?
MITF inh: -1.8; NOMO-1 viab: 57.3; PD-1 reversal: -1.5

How did COc1ccc(NC(=O)Nc2ccc3c(c2)C(=O)N([C@H](C)CO)C[C@H](C)[C@@H](CN(C)Cc2ccc(Cl)c(Cl)c2)OCCCC[C@@H](C)O3)cc1 do in these assays?
MITF inh: 19.8; NOMO-1 viab: 43.4; Shh pathway inh: 20.9

Results for COC(=O)c1cccc(C(=O)Nc2cnc3ccccc3c2)n1 ?
MITF inh: -9.0; NOMO-1 viab: 123.4*; Shh pathway inh: -3.3; PD-1 reversal: -0.8

What do the screens show for `O=C(CNS(=O)(=O)c1cc(Cl)ccc1Cl)Nc1ccc2c(c1)OCCO2`?
MITF inh: -28.2; NOMO-1 viab: 4.7

What do the screens show for `Cc1nc(C)c(C(=O)C2C(=O)C(=O)N(CCN3CCOCC3)C2c2cccs2)s1` (stereo not given)?
MITF inh: -14.0; NOMO-1 viab: -4.6
